# Hits are enriched below; roughly 3.4% of the tested compounds scored in any of these assays.
# FBW7 act: human FBW7 E3 ligase activation, primary screen; Q969H0; AlphaScreen FBW7–phospho-cyclin E peptide binding, activator screen; normalized activity (activation), % at 26.1 µM; 650,000 tested, 0.13% active; AID 1259310; in the data active means normalized activity above about 1.9%;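 further: purified mutant Fbw7 with reduced substrate affinity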
# TEAD-YAP inh: TEAD-YAP interaction inhibition. HEK-TIYL cells, TEAD-Gal4/YAP UAS-luciferase luminescence. inhibition, % at 9.12 µM. 640,000 tested, 1.4% active. AID 1259422; in the data active means inhibition above about 32%
# GPR151 ag: human GPR151 activation | Q8TDV0 | PathHunter beta-arrestin GPR151 cells, luminescence | activation, % at 11.2 µM | 650,000 tested, 1% active | AID 1508602; in the data active means activation above about 4.9%
# MITF inh: human MITF inhibition, primary screen | O75030 | AlphaScreen MITF homodimerization, bead proximity signal | inhibition, % at 2.6 µM | 650,000 tested, 0.91% active | AID 1259374; in the data active means inhibition above about 50%
# GPR151 conf act: human GPR151 activation, confirmation screen. shares compounds with GPR151 ag. GPR151 PathHunter beta-arrestin cells, luminescence, 90 min; % of EA-reagent control over plate median. activation, % at 11.2 µM. 6,700 tested, under 10 active. AID 1508609;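 active means mean percent activation across replicates above the confirmation screen cutoff of 4.91%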
# GPR119 counter: activates human GPR119 in a GPR151 counter-screen. GPR119 PathHunter beta-arrestin cells, luminescence, 90 min; 0 = compound-well median, 100 = enzyme-acceptor control. activation, % at 11.2 µM. shares compounds with GPR151 ag. 6,700 tested, 0.3% active;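 active means mean percent activation in the counterscreen above 29.09%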;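 further: counterscreen on off-target GPR119 to flag nonselective hits from the GPR151 activator screen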
# Target sequence (Q8TDV5 whole entry, looked up): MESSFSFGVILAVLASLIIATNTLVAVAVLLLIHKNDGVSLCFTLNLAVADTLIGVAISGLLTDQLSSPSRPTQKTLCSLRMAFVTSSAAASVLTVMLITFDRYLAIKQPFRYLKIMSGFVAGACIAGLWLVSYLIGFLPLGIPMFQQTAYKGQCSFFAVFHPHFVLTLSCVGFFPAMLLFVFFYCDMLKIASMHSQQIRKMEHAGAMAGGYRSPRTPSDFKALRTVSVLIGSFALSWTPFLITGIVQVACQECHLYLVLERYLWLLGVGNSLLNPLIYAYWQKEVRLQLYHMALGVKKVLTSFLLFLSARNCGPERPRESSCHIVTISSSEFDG
# Numbers stand for hits; 0 = inactive; - = no result shown; ! = not confirmed by another sample.
SMILES,FBW7 act,TEAD-YAP inh,GPR151 ag,MITF inh,GPR151 conf act,GPR119 counter
C=CCOC(=O)C1=C(C)OC(N)=C(C(=O)OCc2ccccc2)C12C(=O)Nc1ccccc12 (centres undefined),0,0,6.3,0,0,0
O=c1c(-c2ccccc2)coc2c(CN3CCCCC3)c(O)ccc12,0,0,5.1,0,0,0
C=C[C@H]1CN2CC[C@H]1C[C@H]2[C@H](O)c1ccnc2ccccc12,0,0,5.4!,0,0,0
CCc1cccc(NC(=O)CN2CC(c3ccccc3)CC2=O)c1 (centres undefined),0,0,0,0,-,-
CCCC[N+]12CCC(CC1)C(C(=O)c1cccs1)C2 (centres undefined),0,0,5.8,0,0,0
COc1ccc(CCN(C)Cc2cc(OC)c(OC)cc2[N+](=O)[O-])cc1OC,0,0,8.4,0,0,0
CN1C(=O)N(C)C(=O)C(Cc2ccc(C#N)cc2)(Cc2ccc(C#N)cc2)C1=O,0,0,0,0,-,-
CC(C)P(=O)(Nc1ccccc1)C(C)C,0,0,8.0,0,0,0
CN1CCN(Cc2ccc(Br)o2)CC1,0,0,0,0,-,-
CCc1ccccc1NC(=O)CCc1nc(C2=CCN(C)CC2)no1,0,0,0,0,-,-
N#Cc1cccc(CN2CCC(N(Cc3ccco3)C(=O)Nc3cccc(F)c3)CC2)c1,0,0,0,0,-,-
O=c1c2ccccc2nc(/C=C/c2cccc(Br)c2)n1-c1ccccc1,0,0,0,0,-,-
CCc1c(C)nc(N)nc1N1N=C1SCC(N)=O,0,0,9.5,0,0,0
O=C(c1ccccc1)c1cc(Br)ccc1NC(=O)c1cc2ccccc2oc1=O,0,0,0,0,-,-
O=C(COc1ccc(Br)cc1)N1CCN(CC2CC=CCC2)CC1 (centres undefined),0,0,9.7,0,0,0
CC1CCc2c(sc3ncn4c(=O)n(CC(=O)OC5CC6CCC(C5)N6C)nc4c23)C1 (centres undefined),0,0,0,0,-,-
CN(C)c1ccc(C(c2c(O)c3ccccc3oc2=O)c2c(O)c3ccccc3oc2=O)cc1[N+](=O)[O-],0,0,0,0,-,-
Cc1c(C(=O)c2ccc3ccccc3c2)c2cccc3c2n1[C@H](CN1CCOCC1)CO3,0,-,5.4,0,0,0
COc1cc(C=C2C(=O)NC(=S)NC2=O)ccc1OC(=O)c1ccc(C)cc1,0,0,6.6,0,0,0
OC1/C(=C/c2cccc(OCc3ccccc3)c2)N2CCC1CC2 (centres undefined),0,0,5.9,0,0,0
COC1CCCCC1NCCc1ccc(Cl)cc1 (centres undefined),0,0,0,0,-,-
Fc1ccc(CN2CCN(Cc3cccc(F)c3)CC2)cc1,0,0,0,0,-,-
COc1cc2c(cc1O)[C@@H]1Cc3ccc(OC)c(O)c3CN1CC2,0,44,6.0,0,0,0
COc1ccc(C(=O)O)cc1OC,0,0,5.7,0,0,0
CCOC(=O)C1C2NC(=S)N(CCc3ccccc3)C1(C)Oc1ccc(Br)cc12 (centres undefined),0,0,0,0,-,-
SMILES,FBW7 act,TEAD-YAP inh,GPR151 ag,MITF inh,GPR151 conf act,GPR119 counter
CN1CCN(c2ccc([N+](=O)[O-])c(NCCO)c2)CC1,0,0,11.2,0,0,0
O=C1NC(=S)NC(=O)C1=Cc1ccc(I)o1,0,0,5.7,63,0,0
O=C(Cc1ccccc1)N1CCN(Cc2cccc(Cl)c2)CC1,0,0,0,0,-,-
CN1CCN(Cc2cccc3ccccc23)CC1,0,0,0,0,-,-
O=[N+]([O-])N=C1NCN(C2CCN(Cc3ccccc3)CC2)CN1,0,0,5.5,0,0,0
O=C1CCN(C(=O)c2ccc(F)cc2)CC1,0,0,0,0,-,-
COC(=O)C1=C(C)OC(N)=C(C#N)C12C(=O)Nc1ccc([N+](=O)[O-])cc12 (centres undefined),0,0,0,0,-,-
Cc1nn(Cc2ccccc2)c(C)c1C=O,0,0,5.1,0,0,0
Cc1ccc(CC(=O)N2CCN(Cc3ccc4c(c3)OCO4)CC2)cc1,0,0,0,0,-,-
CCCCCc1c(C)c(C#N)c2nc3ccccc3n2c1-n1cnc2ccccc21,0,0,0,0,-,-
C[C@H]1CC[C@@H]2[C@@H](C)[C@H]3[C@H](CC4[C@@H]5CC=C6CC(O[C@@H]7O[C@H](CO)C(O[C@@H]8O[C@@H](C)[C@H](O)[C@@H](O)[C@H]8O)[C@H](O)[C@H]7O[C@@H]7O[C@@H](C)[C@H](O)[C@@H](O)[C@H]7O)CC[C@]6(C)[C@H]5CC[C@@]43C)N2C1 (some centres undefined),0,0,7.2,0,0,0
CN1CC=C(c2noc(CCC(=O)Nc3nc4ccccc4s3)n2)CC1,0,0,0,0,-,-
CC(=O)c1ccc(N2CCN(Cc3ccc(F)cc3)CC2)cc1,0,0,0,0,-,-
S=P(/C=C(\Cl)c1ccccc1)(/C=C(\Cl)c1ccccc1)N1CCOCC1,0,0,0,0,-,-
CC(C)C(=O)Nc1ccc(S(=O)(=O)N2CC3CC(C2)c2cccc(=O)n2C3)cc1 (centres undefined),0,0,13.1,0,0,0
CC1=NCCc2c1[nH]c1cc(O)ccc21,0,0,5.0!,0,0,0
CC(Cc1cccc(C(F)(F)F)c1)NCCCc1ccccc1 (centres undefined),0,-,9.1,0,0,0
COc1ccc(CCNC2C3CC4CC(C3)CC2C4)cc1OC (centres undefined),0,0,0,0,-,-
N#Cc1c(Cl)c(Cl)nc(N2CCCNCC2)c1Cl,0,0,6.1,0,0,0
C[C@@H]1O[C@@H](O[C@H]2C[C@@H](O)[C@]3(CO)[C@H]4[C@H](O)C[C@]5(C)[C@@H](C6=CC(=O)OC6)CC[C@]5(O)[C@@H]4CC[C@]3(O)C2)[C@H](O)[C@H](O)[C@H]1O,0,103,5.7!,0,0,128
CC(C)(C)c1cc(C=C(C#N)C#N)cc(C(C)(C)C)c1O,0,91,6.4,0,0,0
CCOC(=O)c1c(C)n(CC(C)C)c2ccc(OC(C)=O)cc12,0,0,0,0,-,-
CCOc1ccccc1N1CCN(Cc2cccnc2)CC1,0,0,5.5,0,0,0
O=C(Nc1ccccc1)N1CNC(=N[N+](=O)[O-])NC1,0,0,0,0,-,-
O=C(Cc1ccccc1)N1CCN(Cc2ccccn2)CC1,0,0,0,0,-,-
SMILES,FBW7 act,TEAD-YAP inh,GPR151 ag,MITF inh,GPR151 conf act,GPR119 counter
CN1CCN(c2ccc([N+](=O)[O-])cc2C=O)CC1,0,0,5.9,0,0,0
CCN(Cc1ccccc1)C(=O)C(Cl)(Cl)Cl,0,0,6.0,0,0,0
COc1ccc2oc3c(c2c1)NC(=O)CN=C3c1ccccc1,0,0,6.9,0,0,0
CC1=C(C(=O)OC(C)C)C2(C(=O)Nc3ccc(Br)cc32)C(C#N)=C(N)O1 (centres undefined),0,0,14,0,0,0
O=c1cccc2n1CC1CC2CN(C(=S)Nc2ccccc2)C1 (centres undefined),0,0,0,0,-,-
CCOC(=O)C1C2NC(=S)N(c3ccccc3)C1(C)Oc1ccccc12 (centres undefined),0,0,0,0,-,-
Cc1cccn2c(CN3CC=C(c4ccccc4)CC3)c(C(=O)N3CCOCC3)nc12,0,0,0,0,-,-
CN1C(=O)NC(=O)/C(=C/c2ccc(-c3ccccc3[N+](=O)[O-])o2)C1=O,0,0,5.0,0,0,0

# Assay outcomes (PubChem BioAssay)
